# In PubChem BioAssay (NCI):
# About 83,000 compounds went through this panel and 20% of them were active in at least one assay; those are over-represented in the sample as a whole.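 Note: values are percent growth. 100 is the growth of untreated cells, values between 100 and 0 indicate rising inhibition; between -100 and 0 indicates cell death.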 The source made the active and inactive calls. The calls were made as follows: active = growth percent below 10; inactive = the rest.
# System: HL-60(TB) leukemia
# Experiment: NCI-60 one-dose screen, 48 h (100 = growth as untreated, 0 = no growth, -100 = all killed)
# Conditions: 10 µM unless noted
row,Structure (SMILES),growth
1,COc1ccc(C(=O)c2c(N)c(C#N)cn2-c2ccccc2OC)cc1,-7.7% (active)
2,COc1ccccc1/C=C/C=N/NC1=NC2C(S1)N(C)C(=O)N2C (stereo unspecified),-22.1% (active)
3,O=C(O)c1ccc(-n2cc(CNc3ccc(F)cc3)c(-c3ccc(C(F)(F)F)cc3)n2)cc1,87.1% (inactive)
4,CC/C(=C/c1cc(OC)ccc1O)c1ccc2cc(OC)ccc2[o+]1,6.9% (active)
5,CC(C)(C)Nc1nc2c(OCCc3ccccc3)cccn2c1-c1ccccc1Cl,-31.6% (active)
6,CC(C)(C)c1cc(NC(=O)Nc2ccc(-c3cn4c5c(sc4n3)CCc3c[nH]cc3-5)cc2)no1,9.58% (active)
7,Cc1cc(C)n(C(=O)c2sc(=S)n(-c3ccccc3)c2N=Nc2c(N)n[nH]c2N)n1,110% (inactive)
8,Nc1cc(-c2c[nH]c3ccccc23)nc2cc(-c3c[nH]c4ccccc34)nn12,40.1% (inactive)
9,NS(=O)(=O)c1ccc(Nc2nc(Nc3ccccc3)nc(N3N=C(c4ccc(Cl)cc4)CC3c3ccc(Cl)cc3)n2)cc1 (stereo unspecified),25.6% (inactive)
10,O=C(NNc1nc2cc(F)ccc2n2cncc12)c1cnccn1,10.8% (inactive)
11,CN(C)CCn1c2ccc(N)cc2c2nc3ccccc3nc21,12% (inactive)
12,Cn1ccnc1C(=O)/C=C/C=C/c1ccc(C(=O)Nc2ccc(F)cc2)cc1,13.3% (inactive)
13,NC(=O)C(=Cc1ccc(Cl)cc1)C(N)=O,26.6% (inactive)
14,CCCSc1nc(Nc2ccc(/C(C)=N\NC(N)=S)cc2)c(C#N)c(-c2ccccc2)n1,64% (inactive)
15,COc1ccc(/C=C/C(=O)c2nnn(-c3ccc(C(=O)O)cc3)c2C)cc1OC,83.2% (inactive)
16,CCCCCc1ccc(S(=O)(=O)Nc2cc(-c3csc(NC(=O)CN4CCN(C)CC4)n3)ccc2OC)cc1,-52.4% (active)
17,CCNC(=O)N1CCc2cc(OC)c(OCCc3ccc(OC)c(N)c3)cc2C1c1cc(C)c(C)cc1C (stereo unspecified),22.1% (inactive)
18,O=C1Nc2ccc(F)cc2/C1=C\C(=O)c1ccc(NS(=O)(=O)c2ccccc2)cc1,33.1% (inactive)
19,C#Cc1nc(C(C)=O)cs1,100% (inactive)
20,CCc1ccc(NC(=O)N[C@@H](Cc2cccc(F)c2)C(=O)N[C@@H]2C(=O)N3CCC[C@H]3C(=O)N3CCCC[C@H]3C(=O)N[C@@H](C)C(=O)N3C[C@H](C)C[C@H]3C(=O)O[C@H]2C)c(F)c1,8.27% (active)
21,COc1ccc(-c2ccnc3c(C#N)c(Nc4ccccc4)nn23)cc1OC,71.1% (inactive)
22,C=CCn1c(-c2nc3ccc(C(=C(C#N)C#N)c4ccccc4)cc3[nH]2)cc2cc(Br)ccc21,59.2% (inactive)
23,Nc1cc(F)ccc1NC(=O)c1ccc(NC(=O)C/C=C/c2cccnc2)cn1,11.3% (inactive)
24,COc1ccc(/C=C(/C)c2ccc3ccc(OC)cc3[o+]2)c(O)c1,44% (inactive)
25,C#C[C@]1(O)CC[C@H]2[C@@H]3CC=C4c5sc(Nc6ccc(OC)nc6)nc5CC[C@]4(C)[C@H]3CC[C@@]21C,10.1% (inactive)
26,O=C(Nc1cccc(C(F)(F)F)c1)N1CCN(c2cc(-c3cn(-c4ccccc4)nc3-c3cccc(O)c3)ccn2)CC1,20.9% (inactive)
